# CSC inhib = blocks cancer stem cells | 300,000 tested, 1.1% active | cancer stem cell-like cells viability, luminescence | AID 2717 | inhibition, % at 7.5 µM; in the data active means inhibition above about 75%; inconclusive means no clear call, values can overlap the other calls; tested in HMLE shEcad cells
# ALR inh = blocks human ALR sulfhydryl oxidase activity; P55789; purified ALR, DTT oxidation, H2O2 HRP-luminol luminescence; 290,000 tested, 3.8% active; inhibition, % (test concentration not listed);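 active means mean replicate inhibition above about 79%, with every replicate also reaching it, limit read from the data; inconclusive means only one of the two criteria met; inactive means mean below limit and not every replicate reaching it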
# Target sequence (P55789 whole entry, looked up): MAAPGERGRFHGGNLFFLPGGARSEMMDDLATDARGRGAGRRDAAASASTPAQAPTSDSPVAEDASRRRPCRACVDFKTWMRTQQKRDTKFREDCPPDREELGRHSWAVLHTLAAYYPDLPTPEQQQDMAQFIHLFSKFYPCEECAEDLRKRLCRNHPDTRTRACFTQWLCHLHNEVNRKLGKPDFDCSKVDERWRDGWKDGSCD
# PP5 inh = PP5 (human) phosphatase inhibition; P53041; purified PP5c, OMFP substrate fluorescence; inhibition, % at 6.7 µM; 320,000 tested, 0.18% active;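 active means inhibition above the campaign's mean inhibition across all tested compounds plus 3 SD, cut at about 9.5% in these data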;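 further: 0% = DMSO only and 100% = 100 µM cantharidin control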
# PP1 counter = blocks human PP1-alpha phosphatase, a PP5 counter-screen; AID 2235; purified PP1alpha, OMFP fluorescence; inhibition, % at 6.7 µM; 320,000 tested, 0.9% active;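 active means inhibition above the mean inhibition of all tested compounds plus 3 SD, computed separately for each screening campaign, cut at about 15% in these data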
# Target sequence (P62136 whole entry, looked up): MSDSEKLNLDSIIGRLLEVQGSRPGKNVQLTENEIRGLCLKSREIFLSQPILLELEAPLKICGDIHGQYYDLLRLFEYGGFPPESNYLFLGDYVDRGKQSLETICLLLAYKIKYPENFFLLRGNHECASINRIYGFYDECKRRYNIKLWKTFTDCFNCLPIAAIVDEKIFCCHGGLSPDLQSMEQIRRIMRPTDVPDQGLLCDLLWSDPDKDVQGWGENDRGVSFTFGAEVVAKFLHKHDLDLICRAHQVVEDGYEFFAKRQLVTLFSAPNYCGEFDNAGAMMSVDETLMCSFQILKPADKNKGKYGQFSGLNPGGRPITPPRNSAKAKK
# Calb FLC = C. albicans growth modulation with fluconazole; growth inhibition, % (no concentration beside the values); C. albicans CaCi-2 (fluconazole-resistant clinical isolate) + fluconazole, Alamar Blue growth, 48 h; 300,000 tested, 0.57% active;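 active means growth inhibition above about 58% in most replicates, limit read from the data, passing the limit was not always enough; inconclusive means exactly half the replicates above a set limit; inactive means most replicates below a set limit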;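 further: all wells also contain fluconazole at 8 µg/ml as a sub-toxic cotreatment; 0% = median of DMSO wells and 100% = median of geldanamycin control wells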
# * = called active by the depositor; ? = inconclusive; . = not tested or not shown. A selection: hits, their analogues and other compounds. The true share with any hit is near 5.4%.
SMILES,CSC inhib,ALR inh,PP5 inh,PP1 counter,Calb FLC
Cc1ccc(-n2nc3c(=O)n(C(C)C(=O)NC4CC4)nc(C)c3c2C)cc1 (centres undefined),-2.4,.,1.0,-2.6,1.1
CC(C)c1ccc2oc(-c3cc(N)ccc3O)nc2c1,15.0,93.0*,6.4,1.8,?
CC(C)CN(C(=O)COC(=O)c1ccc(Br)cc1)c1c(N)n(Cc2ccccc2)c(=O)[nH]c1=O,-12.9,-0.2,-1.4,-0.4,-4.1
Cc1nc2c(nnn2Cc2c(Cl)cccc2Cl)c(=O)[nH]1,-22.3,.,0.6,-4.5,-10.2
COc1ccccc1OCCC(=O)Nc1ccc2c(c1)OCO2,0.5,.,.,.,.
Cc1ccc(NCc2nnc(SCC(=O)OC3CCCCC3)o2)c(C)c1,-0.8,98.2*,3.8,-1.4,-14.2
CCN1CCSc2ccc(C(=O)NCc3ccccc3Br)cc21,5.2,6.1,4.1,1.1,-5.0
COc1ccccc1C(=O)Nc1nnc(-c2ccc(Cl)cc2)o1,-2.6,2.4,0.8,-1.2,-1.9
CCOC(=O)/C(=N\Nc1ccccc1Cl)N1CCN(Cc2ccccc2)CC1,-6.6,-13.8,-0.9,-1.2,0.4
CNC(=O)c1cc(-c2ccc(Cl)cc2)n(-c2ccccc2)n1,-9.4,-10.3,2.9,-1.8,10.4
Cn1c(=NC(=O)c2ccc(S(=O)(=O)N3CCCc4ccccc43)cc2)sc2cc(S(C)(=O)=O)ccc21,-0.1,-23.5,0.7,-1.2,10.2
O=[N+]([O-])c1cc(Cl)c2cccnc2c1O,97.6*,-3.3,0.5,5.7,101.6*
COc1ccccc1CNc1ccc(N2CCCCC2)cc1,-3.3,98.1*,-1.3,9.9,-22.0
Cc1cccc(-n2c(=S)[nH]c3c(oc4ccccc43)c2=O)c1,-5.9,89.6*,-0.2,0.9,?
Cc1ccc(NC(=O)c2ccc(OCC3CCCO3)cc2)nc1 (centres undefined),30.7,4.4,1.2,-3.8,13.5
CCC1CSC(Nc2ccc(C(=O)/C=C/c3ccc(OC)c(OC)c3)cc2)=N1 (centres undefined),-15.5,11.4,2.5,4.2,11.0
O=C(O)C1Nc2c(Cl)cc(Cl)c(Cl)c2C2C=CCC12 (centres undefined),-12.0,.,3.4,6.5,12.4
COc1cc(/C=C2\CCCc3c2nc2ccccc2c3C(=O)O)cc(OC)c1O,-11.8,98.8*,-1.3,-2.4,7.4
O=C(Oc1ccccc1C(=O)Nc1ccccc1)c1ccc(Br)c([N+](=O)[O-])c1,33.1,96.6*,0.8,0.8,-5.6
CCCCC(=O)N1CCN(c2nc3ccc(F)cc3s2)CC1,8.8,-3.2,1.8,-3.1,5.2
Cn1cc([N+](=O)[O-])c(C(=O)Nc2ccc(-c3nc4ccccc4o3)cc2)n1,103.8*,-7.2,-1.1,0.8,-4.5
CSCC(C)N1CCC(n2nccc2NC(=O)CCc2ccccc2)CC1 (centres undefined),.,.,.,.,-1.3
CCOc1ccc(/C(O)=C/C(=O)C(=O)Nc2ccc(S(=O)(=O)NC(C)=O)cc2)cc1,15.7,98.0*,5.7,9.6,-6.6
COc1ccccc1N=c1sc2ccccc2n1C,-12.9,56.3,0.6,-2.0,6.6
CCOC(=O)/C(CCC[N+](C)(CC)CC)=N\O,-8.5,3.6,0.8,-0.2,-12.2
SMILES,CSC inhib,ALR inh,PP5 inh,PP1 counter,Calb FLC
CCN(CC)Cc1c(C(=O)N/N=C/c2cccnc2)nnn1-c1nonc1N,.,.,-1.0,-3.3,-0.3
Clc1ccc2nc(N3CCCCC3)[nH]c2c1,.,98.5*,1.4,2.6,20.9
CCc1nnc(NC(=O)Nc2ccc(OC)cc2)s1,1.8,.,2.9,0.4,-2.9
CCc1ccc(S(=O)(=O)Nc2c(C)nc3nc[nH]n3c2=O)cc1,-6.4,22.0,2.6,-0.3,18.3
Cc1cc(NC(=O)CSc2nc3c(c(=O)n2Cc2ccccc2)SC(C)C3)no1 (centres undefined),-4.2,4.8,1.1,-1.7,-6.0
Cc1ccccc1NC(=O)c1ccccc1NC(=O)c1cccs1,.,.,0.8,0.7,-5.1
COc1cccc(NC(=S)/C(=C(\[O-])c2ccc([N+](=O)[O-])cc2)[n+]2ccccc2)c1,-7.7,98.9*,-0.5,-1.3,-6.5
COc1ccc(-n2c(Cc3cccn3C)nnc2SCC(N)=O)cc1,.,-4.6,0.9,-3.0,9.8
COCc1c(C(=O)NC2CCCCCC2)oc2ccccc12,-6.7,89.2*,2.4,0.4,-38.2
COc1cc(-c2nnc(SCC(=O)N(Cc3ccccc3)C(C)(C)C)o2)cc(OC)c1OC,70.9,7.5,1.7,1.6,7.8
CCN(CC)S(=O)(=O)N1CCC(C(=O)NCc2ccc(C)cc2)CC1,-10.2,-2.6,3.9,-1.1,0.0
C=CCn1c(SCc2n[nH]c(=S)n2-c2ccccc2)nnc1-c1ccccc1,-15.9,24.7,-1.8,-2.0,-6.4
CCCS(=O)(=O)NCc1cn2cccc(C)c2n1,3.0,-1.2,1.2,-2.6,-1.6
Cc1ccc(F)c([C@H]2[C@@H]3C=CCC[C@@]3(C)C(=O)N2Cc2ccccc2)c1,14.1,-4.7,1.4,0.6,-11.0
COc1ccc(N2CCN(C(=O)NC34CC5CC(CC(C5)C3)C4)CC2)cc1,-9.1,85.4*,1.0,-1.5,-61.2
Cc1nc2c(c(=O)n1CCC(C)C)c1nc3ccccc3nc1n2Cc1ccc2c(c1)OCO2,-1.1,3.4,-2.0,-3.1,-5.0
CCN(CC)S(=O)(=O)c1cccc(NC(=O)Nc2cccc(C(F)(F)F)c2)c1,102.9*,-4.7,9.1,12.4,-5.2
COc1ccc(C2c3[nH]c4ccccc4c3C[C@H]3C(=O)N(C)CC(=O)N23)cc1OC (some centres undefined),-13.3,97.8*,-1.0,1.6,1.4
CCn1c(SCC(=O)Nc2ccc3[nH]c(=O)[nH]c3c2)nc2ccccc21,-14.6,98.9*,-1.2,-5.0,.
O=C(CCC1N=C2c3ccccc3N=C(SCc3cccc(Cl)c3)N2C1=O)NCc1ccco1 (centres undefined),-8.4,1.2,3.3,1.4,38.8
CNC(=O)c1nnsc1S(=O)c1ccc(Cl)cc1 (centres undefined),.,.,.,.,105.1*
COC(=O)[C@@H]1C[C@@H](c2ccccc2)[C@H](C)C1(C)C,.,-7.6,1.9,1.3,.
Cc1ccc(NC(=S)c2ccc3ccccc3n2)c(C)c1,-1.4,-0.6,1.7,-0.5,-5.5
O=C(CCCc1c[nH]c2ccccc12)N1CCN(c2ccc(N3CCOCC3)nn2)CC1,5.4,90.0*,-1.7,-0.8,-2.8
O=c1[nH]c(CSc2nnc(-c3ccccc3)n2C2CCCCC2)nc2ccccc12,-0.7,-21.6,2.6,0.3,-2.6
SMILES,CSC inhib,ALR inh,PP5 inh,PP1 counter,Calb FLC
COc1ccc(-c2[nH]ncc2CN(C)C(C)c2ccon2)cc1F (centres undefined),8.8,-3.4,-0.9,-7.8,-8.4
COc1ccc(-c2nnc3sc(-c4ccco4)nn23)cc1OC,4.2,99.4*,3.4,-1.4,-4.3
COc1cc(/C=N/Nc2nc3ccccc3o2)cc(OC)c1O,-13.1,99.0*,-1.4,-3.0,10.5
S=C(NC1CCCCC1)NN(c1ccccc1)c1ccccc1,3.4,6.2,2.4,3.6,-41.1
Cc1ccc(NC(=O)/C=C/c2ccc([N+](=O)[O-])s2)cc1,10.3,52.6,-2.0,-2.3,9.0
COc1ccc(C(=O)NNS(=O)(=O)c2ccc(OC)cc2)cc1,-6.1,87.2*,-0.5,-0.9,-8.9
